ChEMBL document CHEMBL1961873, “Compounds: GSK PKIS; Assays: Nanosyn kinase panel” (2012)

How the values were obtained:
[1] = target: Mitogen-activated protein kinase 3 (Homo sapiens) (UniProt P27361); details: at 1 µM;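 note: values are mean percent inhibition of MAPK3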
[2] = target: SRSF protein kinase 3 (Homo sapiens) (UniProt Q9UPE1); details: at 0.1 µM
[3] = target: SRSF protein kinase 3 (Homo sapiens) (UniProt Q9UPE1); details: at 1 µM
[4] = target: Mitogen-activated protein kinase 14 (Homo sapiens) (UniProt Q16539); details: at 0.1 µM
Mitogen-activated protein kinase 14 (Homo sapiens), sequence (Q16539 whole entry): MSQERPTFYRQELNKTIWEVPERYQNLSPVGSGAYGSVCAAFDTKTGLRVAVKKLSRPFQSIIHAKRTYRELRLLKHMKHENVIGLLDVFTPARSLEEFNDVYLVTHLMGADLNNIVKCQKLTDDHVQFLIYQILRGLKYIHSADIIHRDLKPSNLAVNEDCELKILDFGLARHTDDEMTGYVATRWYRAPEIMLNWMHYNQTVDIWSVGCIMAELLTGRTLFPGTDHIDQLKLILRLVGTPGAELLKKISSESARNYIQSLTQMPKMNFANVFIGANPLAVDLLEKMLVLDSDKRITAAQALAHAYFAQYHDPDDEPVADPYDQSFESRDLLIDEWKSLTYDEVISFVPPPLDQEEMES

[5] = target: Mitogen-activated protein kinase 14 (Homo sapiens) (UniProt Q16539); details: at 1 µM
[6] = target: Mitogen-activated protein kinase 11 (Homo sapiens) (UniProt Q15759); details: at 0.1 µM
Mitogen-activated protein kinase 11 (Homo sapiens), sequence (Q15759 whole entry): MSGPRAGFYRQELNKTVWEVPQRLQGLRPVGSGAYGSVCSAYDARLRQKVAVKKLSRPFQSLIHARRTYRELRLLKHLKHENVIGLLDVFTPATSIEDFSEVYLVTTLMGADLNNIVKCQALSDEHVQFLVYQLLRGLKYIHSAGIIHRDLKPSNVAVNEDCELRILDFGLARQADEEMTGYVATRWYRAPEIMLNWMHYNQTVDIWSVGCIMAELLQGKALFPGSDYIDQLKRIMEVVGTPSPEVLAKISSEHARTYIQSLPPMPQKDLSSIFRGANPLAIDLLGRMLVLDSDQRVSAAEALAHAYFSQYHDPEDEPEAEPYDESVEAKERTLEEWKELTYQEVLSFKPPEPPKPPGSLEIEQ

[7] = target: Mitogen-activated protein kinase 11 (Homo sapiens) (UniProt Q15759); details: at 1 µM
[8] = target: T1, Mitogen-activated protein kinase 13 (Homo sapiens) (UniProt O15264); details: at 0.1 µM
T1 sequence (whole entry): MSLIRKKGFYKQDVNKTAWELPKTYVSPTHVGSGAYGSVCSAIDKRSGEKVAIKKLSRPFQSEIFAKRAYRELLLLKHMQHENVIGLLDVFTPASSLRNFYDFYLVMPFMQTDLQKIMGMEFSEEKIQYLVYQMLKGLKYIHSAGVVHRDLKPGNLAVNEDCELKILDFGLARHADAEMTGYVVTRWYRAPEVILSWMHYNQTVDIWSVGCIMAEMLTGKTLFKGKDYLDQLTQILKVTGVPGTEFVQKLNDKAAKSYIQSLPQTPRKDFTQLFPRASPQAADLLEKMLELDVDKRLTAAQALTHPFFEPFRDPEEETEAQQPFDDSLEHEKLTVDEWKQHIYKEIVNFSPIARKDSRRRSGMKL

[9] = target: T1, Mitogen-activated protein kinase 13 (Homo sapiens); details: at 1 µM
[10] = target: T2, Mitogen-activated protein kinase 12 (Homo sapiens) (UniProt P53778); details: at 0.1 µM
T2 sequence (whole entry): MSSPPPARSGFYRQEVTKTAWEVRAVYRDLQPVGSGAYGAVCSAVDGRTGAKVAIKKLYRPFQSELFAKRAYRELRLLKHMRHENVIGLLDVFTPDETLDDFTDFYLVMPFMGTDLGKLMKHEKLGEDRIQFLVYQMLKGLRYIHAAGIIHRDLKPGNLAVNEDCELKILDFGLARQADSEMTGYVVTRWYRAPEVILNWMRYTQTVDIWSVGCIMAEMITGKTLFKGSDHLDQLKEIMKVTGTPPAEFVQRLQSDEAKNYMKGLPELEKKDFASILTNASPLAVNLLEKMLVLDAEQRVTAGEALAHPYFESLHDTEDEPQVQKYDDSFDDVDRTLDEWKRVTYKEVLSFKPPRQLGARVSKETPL

[11] = target: T2, Mitogen-activated protein kinase 12 (Homo sapiens); details: at 1 µM
[12] = target: SRSF protein kinase 1 (Homo sapiens) (UniProt Q96SB4); details: at 0.1 µM
SRSF protein kinase 1 (Homo sapiens), sequence (Q96SB4 whole entry, canonical isoform): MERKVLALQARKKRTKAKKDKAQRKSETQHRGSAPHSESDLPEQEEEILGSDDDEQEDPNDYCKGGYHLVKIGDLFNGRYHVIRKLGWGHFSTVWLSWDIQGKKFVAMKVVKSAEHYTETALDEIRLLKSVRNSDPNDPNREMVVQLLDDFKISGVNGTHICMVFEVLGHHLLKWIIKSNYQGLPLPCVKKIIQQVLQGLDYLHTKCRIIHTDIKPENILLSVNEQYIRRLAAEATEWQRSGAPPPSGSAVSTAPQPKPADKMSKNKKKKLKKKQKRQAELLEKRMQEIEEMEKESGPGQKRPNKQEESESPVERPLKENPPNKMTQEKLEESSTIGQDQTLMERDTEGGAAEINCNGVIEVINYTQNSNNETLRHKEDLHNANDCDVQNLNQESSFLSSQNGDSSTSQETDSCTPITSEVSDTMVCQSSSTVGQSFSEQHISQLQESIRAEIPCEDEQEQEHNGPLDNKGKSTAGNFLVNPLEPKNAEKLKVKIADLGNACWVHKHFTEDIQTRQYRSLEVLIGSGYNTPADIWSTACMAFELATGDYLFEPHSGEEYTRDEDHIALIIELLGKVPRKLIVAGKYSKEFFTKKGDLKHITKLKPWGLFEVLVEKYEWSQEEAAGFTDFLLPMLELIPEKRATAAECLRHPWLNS

[13] = target: SRSF protein kinase 1 (Homo sapiens) (UniProt Q96SB4); details: at 1 µM
[14] = target: Phosphatidylinositol 4,5-bisphosphate 3-kinase catalytic subunit alpha isoform (Homo sapiens) (UniProt P42336); details: at 0.1 µM
Phosphatidylinositol 4,5-bisphosphate 3-kinase catalytic subunit alpha isoform (Homo sapiens), sequence (P42336 whole entry, canonical isoform): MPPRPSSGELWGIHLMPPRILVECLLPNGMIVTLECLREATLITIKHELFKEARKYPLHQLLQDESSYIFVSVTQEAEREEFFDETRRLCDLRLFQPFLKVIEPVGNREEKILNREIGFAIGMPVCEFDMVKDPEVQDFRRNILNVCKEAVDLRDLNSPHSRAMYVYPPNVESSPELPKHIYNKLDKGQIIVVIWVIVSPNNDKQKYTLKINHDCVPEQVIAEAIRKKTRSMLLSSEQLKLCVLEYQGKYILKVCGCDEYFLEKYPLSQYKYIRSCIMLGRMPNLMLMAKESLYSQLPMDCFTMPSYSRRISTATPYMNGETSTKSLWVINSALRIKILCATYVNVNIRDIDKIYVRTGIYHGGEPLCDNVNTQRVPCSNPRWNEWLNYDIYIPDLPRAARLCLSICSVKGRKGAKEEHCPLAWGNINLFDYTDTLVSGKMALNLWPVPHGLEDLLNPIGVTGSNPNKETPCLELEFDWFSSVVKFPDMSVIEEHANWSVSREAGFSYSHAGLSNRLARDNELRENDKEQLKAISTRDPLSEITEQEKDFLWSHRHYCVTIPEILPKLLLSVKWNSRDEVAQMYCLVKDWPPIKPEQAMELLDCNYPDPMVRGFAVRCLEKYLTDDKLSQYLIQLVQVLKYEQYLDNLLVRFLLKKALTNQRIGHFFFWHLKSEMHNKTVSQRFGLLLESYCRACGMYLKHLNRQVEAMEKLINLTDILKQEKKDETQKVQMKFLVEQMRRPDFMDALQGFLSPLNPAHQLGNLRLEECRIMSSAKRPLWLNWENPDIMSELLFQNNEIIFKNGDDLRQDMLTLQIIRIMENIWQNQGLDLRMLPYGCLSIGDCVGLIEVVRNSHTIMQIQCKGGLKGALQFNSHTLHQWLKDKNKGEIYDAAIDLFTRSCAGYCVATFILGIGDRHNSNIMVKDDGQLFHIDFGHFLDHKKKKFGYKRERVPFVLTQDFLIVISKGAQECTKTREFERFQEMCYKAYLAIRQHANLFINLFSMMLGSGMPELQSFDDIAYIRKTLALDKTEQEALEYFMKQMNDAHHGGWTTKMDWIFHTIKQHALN

[15] = target: Phosphatidylinositol 4,5-bisphosphate 3-kinase catalytic subunit alpha isoform (Homo sapiens) (UniProt P42336); details: at 1 µM
[16] = target: T3, Phosphatidylinositol 4,5-bisphosphate 3-kinase catalytic subunit delta isoform (Homo sapiens) (UniProt O00329); details: at 0.1 µM
T3 sequence (whole entry): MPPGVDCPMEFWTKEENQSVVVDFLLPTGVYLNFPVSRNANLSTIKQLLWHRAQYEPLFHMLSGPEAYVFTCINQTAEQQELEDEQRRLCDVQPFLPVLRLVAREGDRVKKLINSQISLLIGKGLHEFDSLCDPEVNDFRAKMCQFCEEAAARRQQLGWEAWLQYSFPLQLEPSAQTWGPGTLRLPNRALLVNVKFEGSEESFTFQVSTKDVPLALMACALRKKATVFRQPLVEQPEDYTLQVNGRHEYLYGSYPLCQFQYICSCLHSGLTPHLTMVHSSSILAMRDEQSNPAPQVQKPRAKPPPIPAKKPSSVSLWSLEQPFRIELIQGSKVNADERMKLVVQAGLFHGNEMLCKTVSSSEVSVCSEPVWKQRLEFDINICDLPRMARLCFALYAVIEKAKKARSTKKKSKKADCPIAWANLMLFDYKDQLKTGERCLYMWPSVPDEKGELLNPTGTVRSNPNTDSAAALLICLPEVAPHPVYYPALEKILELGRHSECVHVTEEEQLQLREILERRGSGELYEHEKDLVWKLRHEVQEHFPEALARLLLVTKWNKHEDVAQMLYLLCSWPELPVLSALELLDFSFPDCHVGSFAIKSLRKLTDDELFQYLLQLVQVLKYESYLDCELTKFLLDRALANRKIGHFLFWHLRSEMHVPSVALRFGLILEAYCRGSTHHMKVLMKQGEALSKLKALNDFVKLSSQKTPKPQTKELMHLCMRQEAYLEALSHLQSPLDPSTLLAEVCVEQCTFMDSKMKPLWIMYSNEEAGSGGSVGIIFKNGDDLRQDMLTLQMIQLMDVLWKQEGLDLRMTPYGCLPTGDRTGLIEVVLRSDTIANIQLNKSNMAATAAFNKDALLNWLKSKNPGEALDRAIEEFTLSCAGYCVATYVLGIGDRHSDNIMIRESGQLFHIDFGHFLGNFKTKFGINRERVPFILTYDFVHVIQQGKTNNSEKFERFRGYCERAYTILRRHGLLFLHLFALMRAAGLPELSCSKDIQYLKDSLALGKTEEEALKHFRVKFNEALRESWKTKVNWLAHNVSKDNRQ

[17] = target: T3, Phosphatidylinositol 4,5-bisphosphate 3-kinase catalytic subunit delta isoform (Homo sapiens); details: at 1 µM
[18] = target: Phosphatidylinositol 4-kinase beta (Homo sapiens) (UniProt Q9UBF8); details: at 0.1 µM
Phosphatidylinositol 4-kinase beta (Homo sapiens), sequence (Q9UBF8 2-816 limits assumed): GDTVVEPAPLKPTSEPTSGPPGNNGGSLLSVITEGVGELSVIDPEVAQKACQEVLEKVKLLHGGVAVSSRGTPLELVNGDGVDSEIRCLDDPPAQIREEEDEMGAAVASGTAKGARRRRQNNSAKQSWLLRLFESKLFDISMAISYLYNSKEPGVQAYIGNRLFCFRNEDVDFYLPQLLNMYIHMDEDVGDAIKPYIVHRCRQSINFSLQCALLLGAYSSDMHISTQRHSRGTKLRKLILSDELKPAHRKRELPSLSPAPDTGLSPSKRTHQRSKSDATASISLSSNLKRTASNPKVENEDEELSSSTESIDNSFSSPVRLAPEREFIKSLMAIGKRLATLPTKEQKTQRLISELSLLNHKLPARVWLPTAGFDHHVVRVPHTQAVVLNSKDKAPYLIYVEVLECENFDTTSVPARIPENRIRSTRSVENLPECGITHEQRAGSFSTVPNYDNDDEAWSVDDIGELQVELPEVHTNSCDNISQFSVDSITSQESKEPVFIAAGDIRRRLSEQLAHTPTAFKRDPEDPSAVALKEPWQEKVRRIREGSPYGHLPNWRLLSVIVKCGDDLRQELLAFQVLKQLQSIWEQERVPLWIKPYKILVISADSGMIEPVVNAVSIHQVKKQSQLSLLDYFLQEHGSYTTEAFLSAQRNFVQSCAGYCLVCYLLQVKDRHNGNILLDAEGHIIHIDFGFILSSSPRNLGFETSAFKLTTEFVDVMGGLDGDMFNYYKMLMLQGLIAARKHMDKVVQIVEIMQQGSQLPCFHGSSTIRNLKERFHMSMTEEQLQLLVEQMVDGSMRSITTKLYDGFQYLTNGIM

[19] = target: Phosphatidylinositol 4-kinase beta (Homo sapiens) (UniProt Q9UBF8); details: at 1 µM
[20] = target: Sphingosine kinase 1 (Homo sapiens) (UniProt Q9NYA1); details: at 0.1 µM;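 note: mean percent inhibition of SPHK1 activity, measured within the GSK PKIS screening panel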
Sphingosine kinase 1 (Homo sapiens), sequence (Q9NYA1 whole entry): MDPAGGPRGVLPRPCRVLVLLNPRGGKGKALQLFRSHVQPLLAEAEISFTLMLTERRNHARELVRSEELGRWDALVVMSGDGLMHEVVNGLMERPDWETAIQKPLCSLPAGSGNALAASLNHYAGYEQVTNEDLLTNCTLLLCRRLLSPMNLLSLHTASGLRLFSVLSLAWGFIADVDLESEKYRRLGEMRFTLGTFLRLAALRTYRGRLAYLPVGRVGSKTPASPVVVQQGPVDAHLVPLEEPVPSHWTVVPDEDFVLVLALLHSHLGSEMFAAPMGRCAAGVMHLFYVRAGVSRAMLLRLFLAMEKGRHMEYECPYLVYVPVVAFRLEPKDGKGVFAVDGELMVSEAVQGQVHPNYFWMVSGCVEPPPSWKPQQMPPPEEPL

Mitogen-activated protein kinase 3 (Homo sapiens), sequence (P27361 whole entry): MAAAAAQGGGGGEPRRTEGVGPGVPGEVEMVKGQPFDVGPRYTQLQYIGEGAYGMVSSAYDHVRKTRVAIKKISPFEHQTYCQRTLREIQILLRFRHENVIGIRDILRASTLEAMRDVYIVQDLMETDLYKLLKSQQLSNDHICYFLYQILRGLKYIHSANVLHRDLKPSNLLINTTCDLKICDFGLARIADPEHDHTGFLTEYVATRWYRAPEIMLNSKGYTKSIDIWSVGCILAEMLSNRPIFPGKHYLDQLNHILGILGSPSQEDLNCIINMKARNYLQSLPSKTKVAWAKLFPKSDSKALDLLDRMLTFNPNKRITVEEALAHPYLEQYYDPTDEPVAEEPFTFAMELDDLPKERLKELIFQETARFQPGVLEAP
SRSF protein kinase 3 (Homo sapiens), sequence (Q9UPE1 whole entry): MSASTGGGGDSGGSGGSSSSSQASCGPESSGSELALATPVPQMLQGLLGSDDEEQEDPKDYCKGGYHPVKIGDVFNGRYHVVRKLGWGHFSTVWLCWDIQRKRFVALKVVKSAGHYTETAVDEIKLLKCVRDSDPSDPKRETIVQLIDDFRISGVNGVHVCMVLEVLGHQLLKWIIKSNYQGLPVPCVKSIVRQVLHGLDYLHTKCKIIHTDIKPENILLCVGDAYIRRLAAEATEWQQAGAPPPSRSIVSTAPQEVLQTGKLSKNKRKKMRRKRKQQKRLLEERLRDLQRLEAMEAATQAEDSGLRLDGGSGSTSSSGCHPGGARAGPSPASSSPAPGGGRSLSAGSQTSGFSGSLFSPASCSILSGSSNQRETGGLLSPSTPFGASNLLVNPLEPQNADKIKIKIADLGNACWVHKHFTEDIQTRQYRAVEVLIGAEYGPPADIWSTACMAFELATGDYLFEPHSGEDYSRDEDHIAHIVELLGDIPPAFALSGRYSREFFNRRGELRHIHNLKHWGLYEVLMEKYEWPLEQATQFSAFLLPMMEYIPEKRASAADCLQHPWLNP

Compound | inhibition [1] | inhibition [2] | inhibition [3] | inhibition [4] | inhibition [5] | inhibition [6] | inhibition [7] | inhibition [8] | inhibition [9] | inhibition [10] | inhibition [11] | inhibition [12] | inhibition [13] | inhibition [14] | inhibition [15] | inhibition [16] | inhibition [17] | inhibition [18] | inhibition [19] | inhibition [20]
CCCN1CCCC(c2ccc(Nc3nc(Nc4cc(F)ccc4C(N)=O)c4cc[nH]c4n3)c(OC)c2)C1 (stereo not given) | 9.65% | 4.66% | 28.2% | 13.9% | 17.1% | 7.57% | 14.5% | 6.1% | 7.07% | 3.99% | 3.39% | -0.71% | 7.5% | 2.9% | 5.55% | 2.18% | 9.74% | -3.21% | -1.21% | -0.22%
Nc1ccc(C#Cc2cncnc2Nc2ccc(OCc3cccc(F)c3)c(Cl)c2)cc1 | 1.8% | -1.31% | -1.26% | 7.8% | 8.07% | 5.64% | 6.16% | 2.44% | 1.41% | 2.15% | 2.1% | -1.42% | -0.29% | 2.27% | 3.14% | 0.98% | 1.62% | 5.59% | 0.07% | 0.21%
Cc1ccc(O)cc1Nc1ccnc2ccc(S(C)(=O)=O)cc12 | 2.62% | -1.95% | -1.35% | 14% | 58.8% | 9% | 34.2% | 2.61% | 6.26% | 0.62% | 3.79% | -0.84% | 2.51% | 9.67% | 39.6% | 10.9% | 50.7% | -3.87% | 1.39% | 1.12%
Nc1nccc(-c2c(-c3ccc(F)cc3)ncn2CCCN2CCOCC2)n1 | 5.63% | -3.36% | -1.79% | 21.2% | 64.9% | 6.8% | 20.2% | 2.28% | 5.09% | 1.09% | 3.58% | -1.35% | -2.36% | 3.59% | 3.13% | 0.42% | 3.48% | -8.25% | -2.19% | 2.43%
CCn1c(-c2nonc2N)nc2c(C#CC(C)(C)O)nc(OCCNC)cc21 | 4.08% | 0.05% | -0.46% | 6.16% | 7.38% | 2.05% | 2.15% | 4.59% | 5.13% | 3.83% | 6.39% | -3.96% | -2.97% | 5.21% | 4.34% | 1.6% | 1.55% | -2.53% | 3.94% | -1.43%
NS(=O)(=O)c1ccc(NC=C2C(=O)Nc3ccc4ncsc4c32)cc1 | 28.1% | -0.67% | -0.55% | 5.49% | 18.7% | 9.06% | 27.3% | 1.67% | 9.03% | 1.56% | 5.67% | -2.53% | -1.62% | 3.58% | 13.1% | 5.31% | 27.3% | -1.46% | 4.92% | 1.36%
CCS(=O)(=O)c1ccc(OC)c(Nc2nccc(N(C)c3ccc4c(C)n[nH]c4c3)n2)c1 | 4.25% | -3.37% | -0.4% | 5.92% | 8.09% | 3.01% | 3.67% | 4.71% | 2.73% | 2.34% | 3.12% | -3.64% | -4.44% | 4.66% | 3.7% | 2.01% | 2.75% | 0.2% | -1.28% | 4.16%
O=C1Nc2ccccc2/C1=C/Nc1ccc2[nH]c(=O)[nH]c2c1 | 3.88% | -2.26% | -0.78% | 11.6% | 11.5% | 5.12% | 9.63% | 3.8% | 4.97% | 0.57% | 3.5% | -1.11% | -0.39% | 4.42% | 4.19% | 1.87% | 2.83% | -0.1% | 2.4% | 11.5%
